From PubChem BioAssay
Shown are actives, neighbours in structure and some others; about 3% of the full set was active somewhere.
PAFAH2 inh: inhibitors of human PAFAH2; Q99487; recombinant PAFAH2, FP-rhodamine activity probe, fluorescence polarization; inhibition, % at 3.39 µM; 340,000 tested, 0.99% active; AID 492956;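 active = inhibition above the mean over all tested compounds plus 3 SD, cut at about 30% in these data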;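 note: inhibitors block probe labeling of enzyme so polarization drops; 0% = enzyme with DMSO and 100% = wells lacking PAFAH2 protein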
DAGLB inh: diacylglycerol lipase beta (human) inhibition; Q8NCG7; HEK293T DAGLB membrane lysate, EnzChek fluorogenic substrate; inhibition, % at 5.17 µM; 340,000 tested, 0.059% active; in the data active = inhibition above about 34%;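 note: 0% = enzyme with vehicle and 100% = wells lacking enzyme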
PAFAH1B2 inh: inhibitors of human PAFAH1B2. recombinant PAFAH1B2, FP-rhodamine activity probe, fluorescence polarization. 340,000 tested, 1.2% active. inhibition, % at 3.39 µM. P68402. AID 492953;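 active = inhibition above the mean of all tested compounds plus 3 SD, cut at about 24% in these data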;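 note: 0% = enzyme with DMSO and 100% = wells lacking PAFAH1B2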
Target sequence (P68402 whole entry, looked up): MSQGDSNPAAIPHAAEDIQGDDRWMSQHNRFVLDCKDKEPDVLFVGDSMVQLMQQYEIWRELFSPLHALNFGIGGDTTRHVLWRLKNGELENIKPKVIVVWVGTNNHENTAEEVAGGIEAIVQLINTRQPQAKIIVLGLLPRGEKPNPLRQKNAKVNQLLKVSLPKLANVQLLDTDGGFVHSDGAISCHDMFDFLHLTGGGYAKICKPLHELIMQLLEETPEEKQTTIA
pPAFAH inh: pPAFAH (human) enzyme inhibition | Q13093 | recombinant pPAFAH, FP-rhodamine probe fluorescence polarization | inhibition, % at 3.39 µM | 330,000 tested, 1.5% active | AID 463082;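 active = inhibition above the mean inhibition across the screen plus 3 SD, cut at about 25% in these data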;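 note: inhibitors block binding of the rhodamine activity-based probe so polarization drops; 0% = enzyme with DMSO and 100% = wells lacking pPAFAH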
ATG4B inh: blocks human ATG4B protease cleavage of LC3 substrate. ATG4B cleavage of LC3-PLA2, NBD-HPC fluorescence, 1 h. 340,000 tested, 0.51% active. Q9Y4P1. inhibition, % at 8.33 µM; in the data active = inhibition above about 40%
PAFAH1B3 inh: PAFAH1B3 (human) inhibition; inhibition, % at 3.39 µM; AID 492972; 340,000 tested, 0.28% active; recombinant PAFAH1B3, FP-rhodamine probe, fluorescence polarization;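 active = inhibition above the screen-wide average of all tested compounds plus 3 SD, cut at about 25% in these data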;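 note: 0% = enzyme with DMSO only and 100% = wells lacking PAFAH1B3 protein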
Target sequence (Q15102 whole entry, looked up): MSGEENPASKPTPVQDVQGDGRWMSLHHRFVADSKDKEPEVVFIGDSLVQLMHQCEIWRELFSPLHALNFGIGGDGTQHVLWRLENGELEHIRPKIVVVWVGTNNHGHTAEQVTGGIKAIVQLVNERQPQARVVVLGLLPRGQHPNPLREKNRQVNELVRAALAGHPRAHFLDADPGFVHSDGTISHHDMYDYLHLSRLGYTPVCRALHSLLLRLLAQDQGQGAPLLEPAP
Starred values were filed as active, the others as inactive; . = no result given.

SMILES	PAFAH2 inh	DAGLB inh	PAFAH1B2 inh	pPAFAH inh	ATG4B inh	PAFAH1B3 inh
COC(=O)C1=C(c2ccc(C(C)=O)cc2)C[C@@H]2CC[C@H]1N2C(=O)NCc1ccc(C(F)(F)F)cc1	5	1	35*	1	-15	15
COc1ccc(C(=O)N2CCC3(CC2)OCCO3)cc1	2	-3	-1	2	1	9
O=c1[nH]c(=S)n(Cc2ccc(F)cc2)c(O)c1C=NCc1cccnc1	0	1	28*	6	1	-5
O=S(=O)(c1cccc2ccccc12)N1Cc2ccccc2-n2nncc2C1	.	-1	.	.	.	.
CCOC(=O)c1ccc2[nH]c(-c3ccc(S(=O)(=O)F)cc3)cc(=O)c2c1	8	0	8	28*	4	8
COC(=O)C1=C(c2cccc(Cl)c2)C[C@@H]2CC[C@H]1N2C(=O)NCC1CC1	-1	0	-4	-1	-2	-12
CC(C)(C#CC(=O)O)OOC(c1ccccc1)(c1ccccc1)c1ccccc1	5	14	9	31*	12	14
O=P(NS(=O)(=O)c1ccc(Br)cc1)(Oc1ccccc1)Oc1ccccc1	7	16	78*	4	-11	0
C[C@@H]1CN([C@H](C)CO)C(=O)CCCn2nncc2CO[C@@H]1CN(C)C(=O)Oc1ccc2ccccc2c1	.	-2	.	.	.	.
O=[N+]([O-])c1cc(S(=O)(=O)c2ccc(O)c([N+](=O)[O-])c2)ccc1O	39*	2	14	28*	15	29*
O=C(N/N=C/c1c(O)n(CCc2ccccc2)c(=O)[nH]c1=O)c1ccccc1O	4	11	9	22	5	13
CN(C)[C@@H]1C(=O)C(C(N)=O)=C(O)[C@@]2(O)C(=O)C3=C(O)c4c(O)ccc(Cl)c4[C@@](C)(O)[C@H]3C[C@@H]12	12	2	9	30*	-18	15
Cc1c2cnn(CC(=O)N3CCC4(CC3)OCCO4)c(=O)c2c(C)n1Cc1cccc(Cl)c1	2	2	1	5	-5	1
COC(=O)C1=C(c2ccc(OC(F)(F)F)cc2)C[C@@H]2CC[C@H]1N2C(=O)NCCc1ccccc1	-2	-1	3	30*	3	6
CC[n+]1c(-c2ccccc2)c2cc(N)ccc2c2ccc(N)cc21	82*	3	65*	.	3	90*
O=c1[nH]c(=S)n(Cc2ccc(F)cc2)c(O)c1/C=N/N1CCCCC1	2	6	32*	0	3	-7
CC(C)OC(=O)c1c(N)n(CC2CCCO2)c2nc3ccccc3nc12 (centres undefined)	-3	0	-2	2	-15	-3
COc1ccc(Cn2c(O)c(/C=N/NC(=O)c3ccccc3)c(=O)[nH]c2=O)cc1	16	1	8	7	6	5
O=P(NS(=O)(=O)c1ccccc1)(Oc1ccccc1)Oc1ccccc1	5	-2	23	-1	-10	7
COc1cc(C=C2C(=O)NC(=O)NC2=O)ccc1OCc1ccc([N+](=O)[O-])cc1	7	0	26*	.	-3	2
CCOCCCn1c(N)c(C(=O)Nc2sc3c(c2C(=O)OC)CCCC3)c2nc3ccccc3nc21	35*	-11	31*	2	-2	52*
CCCC(C)n1[nH]c(=O)c2c1NC(=O)CSC2c1ccc(OC)cc1 (centres undefined)	1	2	2	28*	-2	5
Cc1ccc2c(c1)cc1c(=O)n(CC(=O)N3CCC4(CC3)OCCO4)nc(C)n12	-4	2	4	26*	0	10
COc1cccc(-n2c(/C=C/c3ccc(O)c(O)c3)nc3ccccc3c2=O)c1	7	8	1	33*	5	-9
O=C(NCC1=C(c2cccc3ccccc23)C[C@@H]2CC[C@H]1N2Cc1ccco1)c1cccs1	.	2	.	.	.	.
SMILES	PAFAH2 inh	DAGLB inh	PAFAH1B2 inh	pPAFAH inh	ATG4B inh	PAFAH1B3 inh
CCCCn1c(NC(=O)c2ccco2)c(C(=O)OCC)c2nc3ccccc3nc21	17	-6	25*	2	-1	54*
O=c1[nH]c(=S)n(CCC2=CCCCC2)c(O)c1/C=N/Nc1ccccc1	9	16	35*	17	1	2
O=C1NC(=O)N(c2ccccc2)C(=O)/C1=C/c1ccc(Sc2ccccc2)o1	39*	27	60*	4	12	6
O=C(N/N=C/c1c(O)n(Cc2ccc(F)cc2)c(=O)[nH]c1=O)c1ccccc1O	11	11	35*	32*	11	19
O=c1[nH]c(=S)n(Cc2ccc(F)cc2)c(O)c1C=NCC1CCCO1 (centres undefined)	3	0	34*	1	-6	1
NC(Cc1cc(O)c(O)cc1O)C(=O)O (centres undefined)	.	.	.	84*	.	.
Cc1ccc(-c2nc3ccc(Cl)cc3n2OC(=O)N(C)C)cc1	2	-3	62*	2	-6	6
O=C1NC(=S)NC(=O)C1=Cc1cccn1-c1ccc(O)cc1	25	5	6	.	3	5
C[C@]12CC[C@@H](O)CC1=CCC1C2CC[C@@]2(C)C1CC[C@@H]2O (some centres undefined)	.	-2	.	.	.	.
CC(=O)Nc1ccc(OC(=O)N2CCCCC2)cc1	4	2	5	0	-1	8
Cc1cc(C)c(S(=O)(=O)N2Cc3ccccc3-n3nncc3C2)c(C)c1	.	-3	.	.	.	.
COC(=O)C1=C(c2ccc(OCc3ccccc3)cc2)C[C@@H]2CC[C@H]1N2C(=O)NC1CCN(Cc2ccccc2)CC1	-5	-1	-5	11	-7	3
CCOC(=O)c1cccc(C2=C(CNC(=O)c3ccc([N+](=O)[O-])cc3)[C@H]3CC[C@@H](C2)N3Cc2ccccc2)c1	.	-2	.	.	.	.
CC(C)C[C@H]1C(=O)N2CCCC2[C@]2(O)O[C@](NC(=O)[C@@H]3C=C4c5cccc6[nH]cc(c56)CC4N(C)C3)(C(C)C)C(=O)N12 (some centres undefined)	-8	1	15	17	-6	39*
Cc1ccc(S(=O)(=O)N2CCN(C(=O)COC(=O)Cc3ccccc3)CC2)c(C)c1	24	2	7	31*	-2	1
O=C(O)c1ccc(-n2c(O)c(/C=C3\C=Nc4ccccc43)c(=O)[nH]c2=O)cc1	5	-2	4	-1	-1	-2
CCN(CC)c1ccc(N=Cc2c(O)n(Cc3ccccc3)c(=O)[nH]c2=O)cc1	0	0	1	-2	-6	5
O=C1NC(=O)N(c2cccc(Cl)c2)C(=O)/C1=C\c1ccc(Sc2nc3ccccc3[nH]2)o1	-27	26	-37	15	24	-48
O=C(N/N=C/c1c(O)n(Cc2ccccc2)c(=O)[nH]c1=O)c1ccccc1O	47*	10	34*	23	-9	33*
Cc1ccc(OCCOc2cccc(C=C3C(=O)NC(=O)NC3=O)c2)cc1	1	-1	39*	4	9	1
